In PubChem BioAssay (Tox21):
“And” between values parts separate entries of the source, which are not always exact repeats. Identical values can stand only once. Records with an inconclusive call do not appear. The source made the active and inactive calls. Unless noted, calls follow the shape of the dose curve; as a rule, active = well fitted curve in the direction sought with a large enough effect in the repeat runs; inconclusive = weak or mixed curves; inactive = no such curve, though single readings can be large; an effect the other way counts as inactive or inconclusive.

Experiments:
[1] = qHTS assay to identify small molecule antagonists of the estrogen related receptor (ERR) signaling pathway from Tox21 library - cell viability counter screen (AID 1224834); also: nearly all actives have a fitted effect of over 30% in size; also: potency is read from the fitted curve at half-maximal effect
Outline: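 ERR cells, 2,000/well; 6 h settle at 37 C/5% CO2; pin-tool compound transfer in DMSO; 17.5 h at 37 C; CellTiter-Fluor, 30 min; fluorescence intensity.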

[2] = molecular target: Luciferin 4-monooxygenase (Photinus pyralis) (UniProt P08659); assay: qHTS assay to identify small molecule inhibitors of firefly luciferase (AID 1224835); also: nearly all actives have a fitted effect of over 25% in size; also: potency is read from the fitted curve at half-maximal effect; as to activity change, negative = inhibition: series mostly up to about 120 µM
Luciferin 4-monooxygenase (Photinus pyralis), sequence (P08659 whole entry, looked up): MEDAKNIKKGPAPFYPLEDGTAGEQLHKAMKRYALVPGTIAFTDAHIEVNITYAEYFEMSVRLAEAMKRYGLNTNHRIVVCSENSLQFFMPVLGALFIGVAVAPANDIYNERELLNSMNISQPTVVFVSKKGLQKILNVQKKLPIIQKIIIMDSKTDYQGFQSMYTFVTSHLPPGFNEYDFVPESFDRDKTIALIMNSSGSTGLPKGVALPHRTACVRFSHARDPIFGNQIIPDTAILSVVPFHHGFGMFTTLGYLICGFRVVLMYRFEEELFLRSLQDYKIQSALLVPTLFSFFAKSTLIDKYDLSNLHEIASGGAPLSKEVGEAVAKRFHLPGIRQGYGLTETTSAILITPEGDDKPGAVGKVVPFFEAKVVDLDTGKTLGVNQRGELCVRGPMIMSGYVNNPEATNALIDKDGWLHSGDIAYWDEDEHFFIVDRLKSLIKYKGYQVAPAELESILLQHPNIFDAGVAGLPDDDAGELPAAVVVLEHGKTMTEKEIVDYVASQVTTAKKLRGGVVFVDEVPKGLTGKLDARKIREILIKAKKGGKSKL
Outline: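 Quantitative HTS format; KM concentrations of both substrates. Purified P. pyralis FLuc activity quantified from luminescence images.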

[3] = qHTS assay to identify small molecule agonists of the constitutive androstane receptor (CAR) signaling pathway - cell viability counter screen (AID 1224836); also: nearly all actives have a fitted effect of over 45% in size; also: potency is read from the fitted curve at half-maximal effect; as to viability change, negative = cytotoxic: series mostly up to about 92 µM
Outline: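 HepG2 cells stably carrying hCAR and a CYP2B6-2.2kb reporter; 15-concentration compounds plus PK11195 (final 0.75 uM), 23 hr at 37 C/5% CO2. Viability read by CellTiter-Fluor fluorescence.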

[4] = qHTS assay to identify small molecule antagonists of the constitutive androstane receptor (CAR) signaling pathway - cell viability counter screen (AID 1224837); also: nearly all actives have a fitted effect of over 45% in size; also: potency is read from the fitted curve at half-maximal effect; as to activity change, negative = cytotoxicity: series mostly up to about 92 µM
Outline: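 Viability was measured with CellTiter-Fluor in a HepG2 line carrying stably transfected hCAR and a CYP2B6-2.2kb construct. Cells were exposed for 23 hr at 37 C to 15 compound concentrations with 50 nM CITCO as agonist.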

[5] = molecular target: Nuclear receptor subfamily 1 group I member 3 (Homo sapiens) (UniProt Q14994); assay: qHTS assay to identify small molecule antagonists of the constitutive androstane receptor (CAR) signaling pathway (AID 1224838);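 also: HepG2 cells stably expressing hCAR with CYP2B6 luciferase reporter stimulated by CITCO; nearly all actives have a fitted effect of over 40% in size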
Nuclear receptor subfamily 1 group I member 3 (Homo sapiens), sequence (Q14994 whole entry, looked up): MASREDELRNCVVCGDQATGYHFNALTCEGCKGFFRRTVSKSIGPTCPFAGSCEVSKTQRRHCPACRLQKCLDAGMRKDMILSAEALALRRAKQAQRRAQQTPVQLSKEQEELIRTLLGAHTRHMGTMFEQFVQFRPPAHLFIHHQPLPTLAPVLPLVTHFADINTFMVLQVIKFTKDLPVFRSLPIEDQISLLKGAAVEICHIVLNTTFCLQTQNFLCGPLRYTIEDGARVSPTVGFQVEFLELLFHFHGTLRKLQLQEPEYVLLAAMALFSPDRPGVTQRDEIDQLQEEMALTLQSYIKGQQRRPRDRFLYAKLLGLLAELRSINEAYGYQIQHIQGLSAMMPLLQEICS
Outline: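 Antagonist mode used CITCO at a final 50 nM to activate CAR in human hepatoma HepG2 cells carrying stable hCAR and a 2.2 kb CYP2B6 promoter-luciferase construct. Compounds were tested at 15 concentrations over 24 h, with luminescence as the end point.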

[6] = molecular target: Nuclear receptor subfamily 1 group I member 3 (Homo sapiens) (UniProt Q14994); assay: qHTS assay to identify small molecule agonists of the constitutive androstane receptor (CAR) signaling pathway (AID 1224839); also: nearly all actives have a fitted effect of over 15% in size; also: potency is read from the fitted curve at half-maximal effect; as to activation: series mostly up to about 92 µM
Outline: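 HepG2 cells stably co-transfected with hCAR and a CYP2B6-2.2kb luciferase reporter; compounds at 15 concentrations with 0.75 uM PK11195 present. After 24 hr at 37 C, luciferase read by ONE-Glo luminescence.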

[7] = molecular target: Thyrotropin receptor (Homo sapiens) (UniProt P16473); assay: qHTS assay to identify small molecule agonists of the thyroid stimulating hormone receptor (TSHR) signaling pathway (AID 1224843; calls by dose curve; also: nearly all actives have a fitted effect of over 45% in size)
Thyrotropin receptor (Homo sapiens), sequence (P16473 whole entry, looked up): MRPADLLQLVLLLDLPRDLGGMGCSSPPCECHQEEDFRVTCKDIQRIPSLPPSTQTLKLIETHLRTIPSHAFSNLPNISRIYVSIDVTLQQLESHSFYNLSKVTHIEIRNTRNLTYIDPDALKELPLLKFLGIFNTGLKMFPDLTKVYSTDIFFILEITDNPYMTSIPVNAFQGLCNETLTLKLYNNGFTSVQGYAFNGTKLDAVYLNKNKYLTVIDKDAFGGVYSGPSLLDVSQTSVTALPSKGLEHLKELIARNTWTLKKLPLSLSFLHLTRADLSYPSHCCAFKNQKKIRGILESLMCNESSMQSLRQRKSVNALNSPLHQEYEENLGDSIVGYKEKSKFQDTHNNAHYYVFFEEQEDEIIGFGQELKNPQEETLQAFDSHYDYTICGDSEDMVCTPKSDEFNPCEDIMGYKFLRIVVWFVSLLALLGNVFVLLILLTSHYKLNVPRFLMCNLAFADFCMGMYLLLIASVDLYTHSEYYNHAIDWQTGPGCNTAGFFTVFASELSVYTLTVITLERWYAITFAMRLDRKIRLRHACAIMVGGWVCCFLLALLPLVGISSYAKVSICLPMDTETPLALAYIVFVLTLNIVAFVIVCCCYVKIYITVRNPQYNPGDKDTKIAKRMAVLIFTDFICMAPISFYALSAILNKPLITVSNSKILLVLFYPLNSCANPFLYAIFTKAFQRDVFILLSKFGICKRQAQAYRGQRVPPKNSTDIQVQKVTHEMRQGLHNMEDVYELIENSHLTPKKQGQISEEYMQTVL
Outline: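 Using 15 concentrations per compound in triplicate, cAMP production was monitored in TSHR-HEK293 cells after 30 min compound incubation at RT; HTRF reagents followed, with fluorescence intensity recorded after 1 h.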

[8] = qHTS assay to identify small molecule antagonists of the estrogen related receptor signaling pathway with the pleiotropic PPARgamma coactivator (PGC) from Tox21 10K library - cell viability counter screen (AID 1224840; active = well fitted cell-killing curve with a large enough effect in the repeat runs, not every such curve was filed as active; also: nearly all actives have a fitted effect of over 40% in size)
Outline: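 Multiplexed viability counter screen in the PGC/ERR cell line: cells treated with DMSO-dissolved compounds for 17.5 hours at 37 C, then viability measured as CellTiter-Fluor fluorescence.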

[9] = qHTS assay to identify small molecule antagonists of the estrogen related receptor signaling pathway with the pleiotropic PPARgamma coactivator (PGC) from Tox21 10K library (AID 1224841; call rule not given here; also: actives are mostly falling curves and most rising ones were filed inactive; nearly all actives have a fitted effect of over 50% in size; also: potency is read from the fitted curve at half-maximal effect; as to activity, negative = inhibition: series mostly up to about 92 µM)
Outline: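 Steps: plate 2,000 PGC/ERR cells per well; incubate 6 h at 37 C with 5% CO2; transfer compounds from DMSO stocks by pin tool; incubate 18 h at 37 C; add One-Glo; measure luminescence 30 min later.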

[10] = qHTS assay to identify small molecule agonists of the estrogen related receptor signaling pathway with the pleiotropic PPARgamma coactivator (PGC) from Tox21 10K library (AID 1224842); also: nearly all actives have a fitted effect of over 15% in size
Outline: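 PGC/ERR reporter cells (NTP line) were seeded 2,000 per well, rested 6 h at 37 C/5% CO2, then pin-dosed with compounds in DMSO for 18 h at 37 C; luciferase read by One-Glo luminescence after 30 min at room temperature.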
% is scaled to controls: 0 for no effect and ±100 for the full control effect.

CCCCC#N
inactive: Potency [1] | Potency [2] | Potency [3] | Potency [4] | Potency [5] | Potency [6] | Potency [7]

CCCCOC(=O)CCC(=O)OCCCC
inactive: Potency [1] | Potency [2] | Potency [3] | Potency [4] | Potency [6] | Potency [8] | Potency [9] | Potency [10] | Potency [7]

N#CC(C#N)=Cc1ccc(O)c(O)c1
inactive: Potency [1] | Potency [2] | Potency [3] | Potency [4] | Potency [5] | Potency [6] | Potency [8] | Potency [7]

CC[N+]1(CCOC(=O)C(O)(c2ccccc2)c2ccccc2)CCCCC1
inactive: Potency [1] | Potency [2] | Potency [3] | Potency [4] | Potency [6] | Potency [8] | Potency [7]

O=C(O)C(F)(F)C(F)(F)C(F)(F)C(F)(F)C(F)(F)F
inactive: Potency [1] | Potency [2] | Potency [3] | Potency [4] | Potency [5] | Potency [6] | Potency [8] | Potency [7]

NCCc1cc(O)c(O)cc1O
inactive: Potency [1] | Potency [2] | Potency [3] | Potency [4] | Potency [6] | Potency [8]

C=C(Cl)Cl
inactive: Potency [1] | Potency [2] | Potency [3] | Potency [4] | Potency [6] | Potency [8] | Potency [9] | Potency [10] | Potency [7]

N#CC(C#N)=C(C#N)C#N
inactive: Potency [1] | Potency [2] | Potency [3] | Potency [4] | Potency [5] | Potency [8] | Potency [10] | Potency [7]
active: Potency [9] 1.8 µM

O=[N+]([O-])c1cc(Cl)c(Cl)cc1Cl
inactive: Potency [1] | Potency [2] | Potency [3] | Potency [4] | Potency [6] | Potency [8] | Potency [9] | Potency [10]

CC(Oc1cccc(Cl)c1)C(=O)O (centres undefined)
inactive: Potency [1] | Potency [2] | Potency [3] | Potency [4] | Potency [5] | Potency [6] | Potency [8] | Potency [7]

CCOC(C(=O)OCCN(C)C)(c1ccccc1)c1ccccc1
inactive: Potency [1] | Potency [2] | Potency [3] | Potency [4] | Potency [5] | Potency [9] | Potency [10]

CC(C)(C)NCC(O)c1ccccc1Cl (centres undefined)
inactive: Potency [1] | Potency [2] | Potency [3] | Potency [4] | Potency [6] | Potency [8] | Potency [9] | Potency [10] | Potency [7]

Nc1cccc2ccccc12
inactive: Potency [1] | Potency [2] | Potency [3] | Potency [4] | Potency [8] | Potency [7]
active: Potency [6] 30.8 µM and 61.1 µM

c1ccc2sc(SNC3CCCCC3)nc2c1
active: Potency [2] 11.1 µM and 22.4 µM | Potency [6] 53.9 µM
inactive: Potency [1] | Potency [3] | Potency [4] | Potency [5] | Potency [8] | Potency [7]

CCCCCCCCCCCCCCCl
inactive: Potency [1] | Potency [2] | Potency [3] | Potency [4] | Potency [6] | Potency [8] | Potency [7]

CC(C)CCON=O
inactive: Potency [1] | Potency [2] | Potency [3] | Potency [4] | Potency [6] | Potency [8] | Potency [7]

C[N+]1(CCF)[C@@H]2CC[C@H]1CC(OC(=O)C(O)(c1ccccc1)c1ccccc1)C2 (some centres undefined)
inactive: Potency [1] | Potency [2] | Potency [3] | Potency [4] | Potency [6] | Potency [8] | Potency [7]

CCOP(=S)(OCC)SCSc1cc(Cl)ccc1Cl
inactive: Potency [1] | Potency [2] | Potency [3] | Potency [4] | Potency [5] | Potency [6] | Potency [8] | Potency [7]

O=C(Cc1ccccc1)c1ccccc1
inactive: Potency [1] | Potency [3] | Potency [4] | Potency [8] | Potency [7]
active: Potency [2] 71 µM | Potency [6] 54.5 µM

CCOP(=S)(S)OCC
inactive: Potency [1] | Potency [3] | Potency [4] | Potency [6] | Potency [8] | Potency [9] | Potency [10] | Potency [7]
active: Potency [2] 33.4 µM

Clc1ccccc1
inactive: Potency [1] | Potency [2] | Potency [3] | Potency [4] | Potency [6] | Potency [8] | Potency [9] | Potency [10] | Potency [7]

CCCCCCCCCCCCN=C(N)N
inactive: viability change, negative = cytotoxic [1] 1.13% [at 3.27 µM] | activity change, negative = inhibition [2] 0.224% [at 4.07 µM] | viability change, negative = cytotoxic [3] 0.263% [at 3.27 µM] | activity change, negative = cytotoxicity [4] -5.88% [at 3.26 µM] | activity, negative = inhibition [5] 9.02% [at 3.26 µM] | viability change, negative = cytotoxic [8] 2.19% [at 3.27 µM] | activation [7] 5.05% [at 3.27 µM]

CC[N+]1(C)CCCC(OC(=O)C(O)(c2ccccc2)c2ccccc2)C1 (centres undefined)
inactive: Potency [1] | Potency [2] | Potency [3] | Potency [4] | Potency [5] | Potency [6] | Potency [10] | Potency [7]

C[N+]1(CCC(C(N)=O)(c2ccccc2)c2ccccc2)CCCCC1
inactive: Potency [1] | Potency [2] | Potency [3] | Potency [4] | Potency [8] | Potency [7]

C[C@@H]1C[C@@H]([C@H](O)CC2CC(=O)NC(=O)C2)C(=O)[C@@H](C)C1
inactive: Potency [2] | Potency [8] | Potency [10] | Potency [7]
active: Potency [1] 430 nM and 154 nM and 266 nM | Potency [3] 0.969 µM | Potency [4] 765 nM and 611 nM | Potency [9] 682 nM and 433 nM and 531 nM

CN(C)N
inactive: Potency [1] | Potency [2] | Potency [3] | Potency [4] | Potency [8] | Potency [7]

O=C(Cc1ccccc1)OCCc1ccccc1
inactive: Potency [1] | Potency [3] | Potency [4] | Potency [9] | Potency [10]
active: Potency [2] 35.6 µM

CON(C)C(=O)Nc1ccc(Cl)cc1
inactive: Potency [1] | Potency [2] | Potency [3] | Potency [4] | Potency [8] | Potency [7]

NNCCO
inactive: Potency [1] | Potency [2] | Potency [3] | Potency [4] | Potency [8] | Potency [9] | Potency [10] | Potency [7]
